Experimental data: the supplement of paper PMC5919970
Counter-ions that a name gives are not always drawn. Over roughly 2,000 compounds, “fractional viability relative to vehicle” has its median near 0.91; the lowest 2% begin near 0.045. The entries come from a sample that favours the lowest values as a whole.

Tested on: TYKNU
Assay: fractional viability relative to vehicle; TYKNU is a high-grade serous ovarian cancer line; higher = less growth inhibition
Conditions: 72 h
Summary of the method: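 TYKNU control cells or lentiCRISPRv2 knockout derivatives were seeded at 500 cells per well into drug-stamped 384-well plates holding a ~2100-compound library at 2 or 10 μM, in duplicate. Cells were grown at 37 °C in 5% CO2 in RPMI 1640 with 10% FBS, and drug treatment lasted 72 h. Viability was read by Cell Titer Glo luminescence. Duplicate treatment wells were averaged and normalised to duplicate control wells from the same plate position.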

[1] = 2uM, genotype: DNM1L knockout (sgDNM1L #1)
[2] = 2uM, genotype: sgCTRLA1 (non-targeting control)
[3] = 10uM, genotype: DNM1L knockout (sgDNM1L #1)
[4] = 10uM, genotype: sgCTRLA1 (non-targeting control)

Row | Compound | fractional viability [1] | fractional viability [2] | fractional viability [3] | fractional viability [4]
1 | COc1ccc(C(=O)CC2(O)C(=O)Nc3c(Cl)ccc(Cl)c32)cc1 (centres undefined) | 0.264 | 0.243 | 0.175 | 0.186
2 | Cc1ccc(NC(=O)c2ccc(CN3CCN(C)CC3)cc2)cc1Nc1nccc(-c2cccnc2)n1 [Imatinib (STI571)] | 1.18 | 1.1 | 0.839 | 0.867
3 | Cc1ccc(NC(=O)c2ccc(CN3CC[C@H](N(C)C)C3)c(C(F)(F)F)c2)cc1Nc1nccc(-c2cncnc2)n1 [Bafetinib (INNO-406)] | 0.684 | 0.569 | 0.0871 | 0.0998
4 | Cc1ccc(NC(=O)c2ccc(CN3CCN(C)CC3)cc2)cc1Nc1nc(-c2cccnc2)cs1 [Masitinib (AB1010)] | 1.29 | 1.09 | 0.779 | 0.775
5 | Cc1ccc(C(=O)Nc2ccc(CN3CCN(C)CC3)c(C(F)(F)F)c2)cc1C#Cc1cnc2[nH]ncc2c1 | 0.214 | 0.169 | 0.0362 | 0.0116
6 | Cc1ccc(NC(=O)c2ccc(CN3CCN(C)CC3)cc2)cc1Nc1nccc(-c2cccnc2)n1 [Imatinib Mesylate (STI571)] | 1.08 | 1.12 | 0.599 | 0.612
7 | CCN1CCN(Cc2ccc(C(=O)Nc3ccc(C)c(Oc4ccc5c(c4)CC(=O)N5)c3)cc2C(F)(F)F)CC1 | 0.704 | 0.758 | 0.477 | 0.756
8 | Cc1ccc(C(=O)Nc2ccc(CN3CCN(C)CC3)c(C(F)(F)F)c2)cc1C#Cc1cnc2cccnn12 | 0.227 | 0.185 | 0.0344 | 0.0177
9 | CC(C)n1nc(-c2ccc3oc(N)nc3c2)c2c(N)ncnc21 | 0.194 | 0.191 | 0.181 | 0.171
10 | Cc1nc(N(C)C(=O)Cc2ccc(-c3ccccn3)cc2)sc1S(N)(=O)=O [Pritelivir (BAY 57-1293)] | 0.897 | 0.947 | 0.855 | 0.818
11 | COc1cccc(C=NCCN=Cc2cccc(OC)c2[O-])c1[O-].[Cl-].[Mn+3] | 0.805 | 0.978 | 0.756 | 0.897
12 | Cc1nc2ccc(-n3ncc(C(=O)c4cc5ccccc5[nH]4)c3N)cc2[nH]1 | 0.935 | 0.923 | 0.958 | 0.819
13 | Cc1ccc(NC(=O)C2(c3ccc4c(c3)OC(F)(F)O4)CC2)nc1-c1cccc(C(=O)O)c1 [VX-809 (Lumacaftor)] | 0.94 | 1.12 | 0.933 | 1.06
14 | CCO[C@@H]1OC(=O)C[C@@H]1NC(=O)[C@@H]1CCCN1C(=O)[C@@H](NC(=O)c1ccc(N)c(Cl)c1)C(C)(C)C | 0.968 | 1.18 | 0.898 | 1.09
15 | CCC1C/C(=C\c2cccnc2)C(=O)/C(=C/c2cccnc2)C1 (centres undefined) | 0.104 | 0.0876 | 0.0563 | 0.0253
16 | COc1cc2c(cc1OC)[C@@H]1Cc3ccc(OC)c(OC)c3CN1CC2 [Rotundine] | 1.17 | 1.06 | 1.18 | 1.01
17 | CC[C@]12C=CCN3CC[C@@]4(c5cc([C@@]6(C(=O)OC)C[C@@H]7C[C@@H](C(C)(F)F)CN(Cc8c6[nH]c6ccccc86)C7)c(OC)cc5N(C)[C@H]4[C@@](O)(C(=O)OC)[C@@H]1OC(C)=O)[C@@H]32 [Vinflunine Tartrate] | 0.191 | 0.144 | 0.142 | 0.114
18 | O=C(CCCCCN1C(=O)c2cccc3cccc(c23)C1=O)NO [Scriptaid] | 0.411 | 0.51 | 0.108 | 0.109

Row | Compound | fractional viability [1] | fractional viability [2] | fractional viability [3] | fractional viability [4]
19 | O=C(O)C1=C[C@@H](O)[C@@H](O)[C@H](O)C1 [Shikimic Acid] | 0.996 | 1.17 | 0.84 | 1.06
20 | COCC[n+]1c2c(n(Cc3cnccn3)c1C)C(=O)c1ccccc1C2=O [YM155 (Sepantronium Bromide)] | 0.0411 | 0.0393 | 0.0214 | 0.0241
21 | COc1cc2ncnc(Sc3nnc(C)s3)c2cc1OC | 0.747 | 0.866 | 0.0591 | 0.0581
22 | O=C(C[S+]([O-])Cc1ccco1)NC/C=C\COc1cc(CN2CCCCC2)ccn1 (centres undefined) [Lafutidine] | 1 | 1.2 | 0.826 | 1.06
23 | O=C([O-])c1ccccc1O.[Na+] [Sodium salicylate] | 1.08 | 1.09 | 0.913 | 1.03
24 | CN1CCN(c2ccc3nc(-c4c(N)c5c(F)cccc5[nH]c4=O)[nH]c3c2)CC1 [Dovitinib (TKI-258, CHIR-258)] | 0.523 | 0.465 | 0.119 | 0.0963
25 | CN1CCN(c2ccc3nc(-c4c(N)c5c(F)cccc5[nH]c4=O)[nH]c3c2)CC1 [Dovitinib (TKI258) Lactate] | 0.398 | 0.423 | 0.0366 | 0.0252
26 | O=C(O)c1ccc(N2C(=O)/C(=C\c3ccc(-c4ccc([N+](=O)[O-])cc4)o3)C=C2c2ccccc2)cc1 | 0.851 | 0.873 | 0.899 | 0.776
27 | O=c1ncccn1[C@@H]1O[C@H](CO)[C@@H](O)[C@H]1O [Zebularine] | 0.97 | 1.06 | 0.676 | 0.938
28 | O=C(Nc1ccccc1)N1CCN(c2nc(-c3ccccc3)ns2)CC1 | 1.06 | 1.14 | 0.828 | 0.976
29 | COc1cc2nccc(Oc3ccc(NC(=O)C4(C(=O)Nc5ccc(F)cc5)CC4)cc3)c2cc1OC | 1.15 | 1.17 | 0.615 | 0.64
30 | COc1cc2c(Oc3ccc(NC(=O)C4(C(=O)Nc5ccc(F)cc5)CC4)cc3F)ccnc2cc1OCCCN1CCOCC1 | 0.628 | 0.631 | 0.0524 | 0.0418
31 | COc1cc2c(Nc3ccc(NC(=O)c4ccccc4)cc3)ncnc2cc1OCCCN1CCOCC1 | 0.862 | 0.959 | 0.266 | 0.22
32 | CCN(C(=O)c1c(O)c2c(Cl)cccc2n(C)c1=O)c1ccccc1 [Laquinimod] | 1.22 | 1.14 | 0.958 | 1.08
33 | CC[C@H](Nc1ncnc2[nH]cnc12)c1nc2cccc(F)c2c(=O)n1-c1ccccc1 [CAL-101 (Idelalisib, GS-1101)] | 0.947 | 1.11 | 0.863 | 0.971
34 | CN(C)CC(=O)Nc1ccc2[nH]c(=O)c3ccccc3c2c1 | 0.84 | 1.06 | 0.74 | 1.03
35 | Nc1nc(Nc2ccc3c(c2)CCC(N2CCCC2)CC3)nn1-c1cc2c(nn1)-c1ccccc1CCC2 (centres undefined) | 0.343 | 0.242 | 0.0232 | 0.0259
36 | CNC[C@@H](O)c1ccc(O)c(O)c1 [L-Adrenaline] | 0.842 | 1 | 0.784 | 0.91
